Source: PubChem (National Center for Advancing Translational Sciences (NCATS))
In the library only some 12% were active in any assay of this set; here they are far more common.
Shiga inhibitor: blocks Shiga toxin action in Vero cells; Vero cells, Shiga toxin protein synthesis inhibition reporter; inhibition, % at 38.7 µM; hit rate 9.2% among 290,000; AID 2315; in the data active = inhibition mostly above about 28%, no sharp cut-off; inactive = mostly below about 43%
NS1 inh: influenza NS1 inhibition | hit rate 0.4% among 270,000 | Potency, µM (doses to about 46.1 µM); note: actives are rising curves; nearly all actives have a fitted effect of over 50% in size
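Read-out: OD600 growth recovery of NS1-expressing budding yeast. Cells grown overnight at 30C in -URA glucose medium, washed, resuspended and diluted 1:100 in 2% galactose assay medium, pH 6.0. Same strain lacking NS1 served as positive control.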
SARS PLP yeast: inhibitors of SARS-CoV papain-like protease in yeast. hit rate 0.19% among 330,000. Potency, µM (doses to about 32.9 µM), most hits filed as activators. AID 485353. S. cerevisiae expressing SARS-CoV PLpro, growth rescue; note: nearly all actives have a fitted effect of over 55% in size
Cycloheximide cs: counter-screen hit for Shiga toxin inhibitors, cycloheximide | cell reporter, cycloheximide protein synthesis inhibition counterscreen | max response, % | hit rate 12% among 300,000; in the data active = max response mostly above about 13%, no sharp cut-off; inactive = mostly below about 14%; note: read at 38.3 µM for the half of the compounds with a filed dose
Of the large screens only hits and unclear results are named; the others gave an inactive call. Unless noted, calls come from the whole dose curve.

CC(OC(=O)c1cccn1C)C(=O)Nc1ccc2c(c1)OCO2 (centres undefined)	none (no result: NS1 inh)
C=CCN(CC=C)C(=O)c1cccc(OC2CCN(S(=O)(=O)N(C)C)CC2)c1	none
COC(=O)Cc1c(C)c2ccc(OC3CCCCC3=O)cc2oc1=O (centres undefined)	Shiga inhibitor 30, Cycloheximide cs 39
Cc1ccc(NC(=O)c2ccc(CSc3nnc(C)s3)cc2)cc1	Shiga inhibitor 140, Cycloheximide cs 55
Cc1cc(C)n2nc(C(=O)Nc3cc(S(=O)(=O)N4CCCCC4)ccc3C)nc2n1	none (no result: Shiga inhibitor, NS1 inh, Cycloheximide cs)
Cc1ccc(N2C(=O)c3ccccc3C2O)nc1 (centres undefined)	none
O=C(COc1ccc(C(=S)N2CCOCC2)cc1Cl)Nc1ccccc1Cl	Shiga inhibitor 52.2, Cycloheximide cs 19.3 (no result: NS1 inh)
Cc1ccc(S(=O)(=O)NCCC(=O)NNC(=O)COc2ccc(Br)cc2)cc1C	none (no result: Shiga inhibitor, NS1 inh, Cycloheximide cs)
O=C(/C=C/c1ccc(Cl)cc1)NC(=S)Nc1ccc(NC(=O)c2ccco2)cc1	none
Cc1cccc(-n2ccnc2SCC(=O)Nc2ccc3c(c2)OCCO3)c1	Cycloheximide cs 26.9
CSc1nnc(-c2cccc(NC(=S)NN)c2)o1	none (no result: NS1 inh)
COc1cc(C=C2C(=O)c3ccccc3C2=O)ccc1O	Shiga inhibitor 78, Cycloheximide cs 28
O=C(CCc1nnc(CCCc2ccccc2)o1)N1CCCCCC1	Shiga inhibitor 86.8, Cycloheximide cs 32.1
CCOc1ccc(C2C(C#N)=C(N)N3C(=C2C#N)Sc2ccccc23)cc1 (centres undefined)	Shiga inhibitor 65, NS1 inh inconclusive, Cycloheximide cs 26
O=c1nc(N2CCOCC2)nc(N/N=C/c2ccc3c(c2)OCO3)[nH]1	none
Cc1ccccc1Cn1ccc(=NCc2ccccc2)cc1	none
CCCC(=O)c1cc2ccccc2oc1=O	none
CCCOc1ccccc1OCC(=O)Nc1cccc(S(=O)(=O)NC2=NCCC2)c1	none (no result: Shiga inhibitor, NS1 inh, Cycloheximide cs)
COc1ccc(NC(=O)N2CCCC(c3ccccc3)C2)cc1 (centres undefined)	Cycloheximide cs 17
CCCn1c2ccccc2c2cnn(CC(=O)NC3CCN(Cc4ccccc4)CC3)c(=O)c21	none
CCCCNC(=O)c1cc2cc(CC)ccc2[nH]1	Cycloheximide cs 14.4
Cc1ccc(-n2nc3ccc(N)cc3n2)c(C)c1	NS1 inh inconclusive, Cycloheximide cs 17 (no result: Shiga inhibitor)
CCOC(=O)Cn1nc(C)c(NC(=O)c2ccc(Cl)c([N+](=O)[O-])c2)c1C	none (no result: NS1 inh)
CSc1nncn1/N=C/c1ccc([N+](=O)[O-])cc1	none
Cc1ccc(NC(=S)NCC(C)C)cc1	Shiga inhibitor 39.5, Cycloheximide cs 35.4
COc1ccc(NC(=O)c2ccc(COCC(F)(F)C(F)F)cc2)cc1	Shiga inhibitor active, Cycloheximide cs 53
COc1ccc(S(=O)(=O)Nc2cccc3c2O[C@H](CN(C)S(=O)(=O)c2ccccc2)[C@@H](C)CN([C@H](C)CO)C3=O)cc1	none (no result: Shiga inhibitor, NS1 inh, Cycloheximide cs)
Cc1c(Br)c([N+](=O)[O-])nn1CC(=O)Nc1ccc(Cc2ccncc2)cc1	NS1 inh inconclusive
Cc1ccc(C(=O)Cn2cnc3ccccc3c2=O)cc1	Shiga inhibitor 76, Cycloheximide cs 30
NC1CCN(c2cccc(Cl)n2)CC1	none (no result: Shiga inhibitor, SARS PLP yeast, Cycloheximide cs)
COc1ccc(Oc2ccc(NC(=O)c3ccccc3C)cc2)cc1	none
N/C(=N\OC(=O)c1cc(Cl)ccc1Cl)c1ccccn1	Shiga inhibitor 64.2, Cycloheximide cs 25.2
NC(=O)c1ccc(NC(=O)COC(=O)c2c[nH]c3ccccc23)cc1	none (no result: Shiga inhibitor, NS1 inh, Cycloheximide cs)
c1ccc2c(SCc3cn4ccccc4n3)nncc2c1	Cycloheximide cs 38 (no result: NS1 inh)
CCOC(=O)C1CCCN(S(=O)(=O)c2nc3nc(C)cc(C)n3n2)C1 (centres undefined)	none
Cc1ccc(C)c(SCC(=O)c2ccc[nH]2)c1	Shiga inhibitor 56, Cycloheximide cs 42
CCOc1nc2cnccc2n(CC(=O)Nc2cccc(C)c2C)c1=O	none
O=C(COc1ccc(Cl)cc1Cl)NC(=O)N1CCOCC1	Shiga inhibitor 93.1, Cycloheximide cs 34.7
CN(C(=O)c1ccc2c(c1)SC1=NS(=O)(=O)CCN12)C(c1ccccc1)c1ccccc1	none
COc1cccc(C(=O)OCC(=O)N2CCc3ccccc3C2)c1OC	none (no result: Shiga inhibitor, NS1 inh, Cycloheximide cs)
CC(c1ccco1)N(C(=O)Nc1ccc(Cl)cc1)c1ccccn1 (centres undefined)	Cycloheximide cs 11
COc1ccc(NC(=S)NNC(=O)c2cccs2)cc1	Shiga inhibitor 46, Cycloheximide cs 27
COc1ccc(CCNC(=O)/C(=C/c2cccnc2)NC(=O)c2ccccc2)cc1OC	none (no result: NS1 inh)
C/C(=N\OCC(=O)Nc1ccccc1C(=O)O)c1cccs1	Shiga inhibitor 98, Cycloheximide cs 34 (no result: NS1 inh)
CC(=O)Nc1ccc(C(=O)N/N=C/c2cccnc2)cc1	none
CC1CCCC(NC(=O)c2cccc(S(=O)(=O)N3CCCCC3)c2)C1C (centres undefined)	none
C/C(=N\NC(=O)c1ccco1)c1cc(Cl)sc1Cl	Shiga inhibitor 71, Cycloheximide cs 25
CCC(C)NC(=O)Cn1c(COc2ccc(Cl)cc2Cl)nc2ccccc21 (centres undefined)	Shiga inhibitor 38.7, Cycloheximide cs 33.2
CCc1cccc(NC(=O)CCc2c(C)nn(-c3ccc(N4CCCCC4)nn3)c2C)c1	Shiga inhibitor 95, Cycloheximide cs 40
Cc1cc(C(=O)NC2CC(C)(C)Cc3c2cnn3-c2ccc(F)cc2)nn1C (centres undefined)	none
COc1cccc(OC)c1CN1CCCC(C(=O)c2ccccc2SC)C1 (centres undefined)	none
O=C(c1cc(Cl)ccc1OCc1ccccc1)N1CCOCC1	Cycloheximide cs 20.4
Cc1cccc(NC(=O)CSCC(=O)N=c2sccn2C)c1	none (no result: Shiga inhibitor, NS1 inh, Cycloheximide cs)
CCC(C)c1ccccc1OCC(=O)NN1C(=O)c2ccccc2C1=O (centres undefined)	none (no result: Shiga inhibitor)
O=S(=O)(Nc1nccs1)c1ccc(F)cc1	Shiga inhibitor 59, Cycloheximide cs 38
Oc1ccc(Br)cc1/C=N/n1cnc2ccccc21	Shiga inhibitor 60, Cycloheximide cs 41
CCN(CC(=O)NCc1ccc(Cl)cc1)C(=O)c1cc2ccccc2o1	none
O=C(c1cc(-c2ccccc2)on1)N1CCC2(CC1)OCCO2	Shiga inhibitor 79, Cycloheximide cs 32 (no result: NS1 inh)
Cc1nnc(NC(=O)c2cccc(F)c2)s1	none
CN(C)S(=O)(=O)c1ccc(Cl)c(C(=O)OCC(=O)c2ccco2)c1	none (no result: Shiga inhibitor, NS1 inh, Cycloheximide cs)
Cc1ccsc1C=Nc1c(C)n(C)n(-c2ccccc2)c1=O	none
O=C(CSc1nnc(NC(=O)C2CC2)s1)NCc1ccccc1Cl	SARS PLP yeast inconclusive
CCn1c(SCC(=O)c2ccccc2)nnc1-c1cccnc1	Cycloheximide cs 44
C/C(Cl)=C/Cc1c(C)[nH]c2ccc(C)cc2c1=O	Cycloheximide cs 27
COc1cccc(CNC(=O)c2ccc(C3SCCS3)cc2)c1	Cycloheximide cs 26
O=C(Cn1ccc2ccccc2c1=O)NCC(=O)N1CCCCC1	none
CCn1c(-c2cc(-c3ccc(C)cc3)nc3ccccc23)n[nH]c1=S	Cycloheximide cs 16 (no result: NS1 inh)
COc1cc(OC)cc(C(=O)O/N=C(\N)c2ccncc2)c1	none
O=C(Nc1nccs1)NC(C(F)(F)F)C(F)(F)F	none
CCCCCCSc1ccc([C@@H]2[C@H]3C(=O)N(CC)C(=O)[C@H]3[C@]3(C(=O)OC)CCCN23)cc1	none (no result: Shiga inhibitor, NS1 inh, Cycloheximide cs)
